Laboratory results taken from ChEMBL document CHEMBL3988442, “University of Dundee, Small-Polar-MMV Screening Library” (2021).
For some assays here: Measured potencies and affinities stand elsewhere.

Tests used:
Design in all cases: scale not given: direction of the effect not stated beside the values
[1] = molecular target: Protein translocase subunit SecA (Escherichia coli (strain K12)) (UniProt P10408); assay: Assay to Identify E. coli SecA ATPase Inhibitors; assay type: functional; conditions: 30 µM
[2] = molecular target: T1, Ubiquitin-activating enzyme e1, putative (Leishmania donovani (strain BPK282A1)) (UniProt E9BSI1); assay: Leishmania donovani Ubiquitin Activating Enzyme (LdE1); assay type: functional; conditions: 30 µM
T1 sequence (whole entry): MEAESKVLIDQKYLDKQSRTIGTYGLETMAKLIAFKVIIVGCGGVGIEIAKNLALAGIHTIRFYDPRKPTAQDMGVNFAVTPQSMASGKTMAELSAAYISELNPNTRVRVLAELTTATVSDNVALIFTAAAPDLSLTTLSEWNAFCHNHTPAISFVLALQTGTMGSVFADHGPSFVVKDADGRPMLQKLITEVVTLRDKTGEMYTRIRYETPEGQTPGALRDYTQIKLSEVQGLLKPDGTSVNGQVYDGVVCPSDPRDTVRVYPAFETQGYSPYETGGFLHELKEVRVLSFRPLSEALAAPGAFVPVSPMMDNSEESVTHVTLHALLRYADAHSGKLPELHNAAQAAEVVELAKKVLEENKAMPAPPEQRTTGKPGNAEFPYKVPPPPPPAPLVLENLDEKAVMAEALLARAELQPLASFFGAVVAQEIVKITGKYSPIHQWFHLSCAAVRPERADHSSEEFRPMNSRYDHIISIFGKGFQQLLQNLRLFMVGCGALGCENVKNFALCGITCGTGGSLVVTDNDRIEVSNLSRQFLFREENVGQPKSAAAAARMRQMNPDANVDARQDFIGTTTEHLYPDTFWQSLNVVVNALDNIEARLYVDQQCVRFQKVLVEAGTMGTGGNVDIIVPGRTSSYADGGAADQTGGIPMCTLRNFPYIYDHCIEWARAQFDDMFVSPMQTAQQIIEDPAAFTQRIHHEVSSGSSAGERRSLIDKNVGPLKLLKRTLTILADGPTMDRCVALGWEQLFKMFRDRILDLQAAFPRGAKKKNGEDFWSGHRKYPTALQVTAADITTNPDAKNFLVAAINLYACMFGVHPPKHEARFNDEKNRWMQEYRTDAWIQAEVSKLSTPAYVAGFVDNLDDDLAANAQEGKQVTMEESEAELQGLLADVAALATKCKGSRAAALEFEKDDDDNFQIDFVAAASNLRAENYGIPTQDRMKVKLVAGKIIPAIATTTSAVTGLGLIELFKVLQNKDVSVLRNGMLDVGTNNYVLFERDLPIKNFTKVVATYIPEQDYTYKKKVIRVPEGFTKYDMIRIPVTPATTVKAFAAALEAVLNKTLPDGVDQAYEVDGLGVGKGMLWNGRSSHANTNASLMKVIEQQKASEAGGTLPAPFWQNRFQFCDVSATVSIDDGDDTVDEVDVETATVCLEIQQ

[3] = molecular target: AMP-activated protein kinase, AMPK (Homo sapiens) (UniProt P54646+O43741+P54619+Q9UGJ0+Q9Y478+Q13131+Q9UGI9); assay: AMP-dependent Kinase enzyme assay. An in vitro enzyme assay that detects ADP turnover that is directly proportional to AMPK activity. This uses naive AMPK that is activated during the assay with MK-8722; assay type: functional; conditions: 30 µM
[4] = molecular target: Sialic acid-binding Ig-like lectin 9 (Homo sapiens) (UniProt Q9Y336); assay: Hs-Siglec9 ALPHAscreen SOP 20170721; conditions: 10 µM
[5] = test system: Trypanosoma cruzi; assay: Trypanosoma cruzi phosphomannomutase and mannose-1-phosphate guanylyltransferase assay; assay type: functional; conditions: 10 µM
[6] = molecular target: T2, Arginase-2, mitochondrial (Homo sapiens) (UniProt P78540); assay: in vitro enzyme assay to detect the production of urea directly proportional to the activity of Arginase II; assay type: functional; conditions: 33.3 µM; also: in the data most compounds retested in dose-response had high values
T2 sequence (whole entry): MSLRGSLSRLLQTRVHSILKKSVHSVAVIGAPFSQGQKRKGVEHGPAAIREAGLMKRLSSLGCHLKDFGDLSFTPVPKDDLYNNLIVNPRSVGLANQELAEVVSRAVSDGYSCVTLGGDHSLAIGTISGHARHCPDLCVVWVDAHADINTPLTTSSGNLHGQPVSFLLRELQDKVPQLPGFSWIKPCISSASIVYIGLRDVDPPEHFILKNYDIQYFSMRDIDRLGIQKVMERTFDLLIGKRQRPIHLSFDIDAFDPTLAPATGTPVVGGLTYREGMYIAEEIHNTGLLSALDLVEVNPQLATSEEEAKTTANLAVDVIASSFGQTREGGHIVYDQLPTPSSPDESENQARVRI

[7] = molecular target: T3, Proteasome subunit beta (Trypanosoma cruzi) (UniProt O96673); assay: Trypanosoma cruzi proteasome chymotrypsin-like activity (TcProtChymo) assay.; also: in the data most compounds retested in dose-response had high values; assay type: functional; conditions: 9.37 µM
T3 sequence (whole entry): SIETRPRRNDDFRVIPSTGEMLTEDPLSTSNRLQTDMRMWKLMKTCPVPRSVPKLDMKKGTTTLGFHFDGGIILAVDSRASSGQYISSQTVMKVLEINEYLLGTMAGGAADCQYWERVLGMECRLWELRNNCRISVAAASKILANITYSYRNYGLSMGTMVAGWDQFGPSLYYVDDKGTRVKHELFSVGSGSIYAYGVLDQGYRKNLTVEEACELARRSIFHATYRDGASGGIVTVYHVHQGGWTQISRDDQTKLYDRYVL

[8] = organism: Homo sapiens; assay: To identify inhibition of the IFN signalling (Jak-Stat) pathway via expression of an eGFP reporter gene under the control of an IFN-stimulated response element (ISRE) containing MxA promoter.; assay type: functional; conditions: 30 µM
[9] = molecular target: T4, Tyrosyl-tRNA synthetase, putative (Trypanosoma cruzi (strain CL Brener)) (UniProt Q4DSP6); assay: Trypanosoma cruzi tyrosyl tRNA synthetase (TcYRS) _High Tyrosine SOP; assay type: functional; conditions: 30 µM; also: in the data most compounds retested in dose-response had high values
T4 sequence (whole entry): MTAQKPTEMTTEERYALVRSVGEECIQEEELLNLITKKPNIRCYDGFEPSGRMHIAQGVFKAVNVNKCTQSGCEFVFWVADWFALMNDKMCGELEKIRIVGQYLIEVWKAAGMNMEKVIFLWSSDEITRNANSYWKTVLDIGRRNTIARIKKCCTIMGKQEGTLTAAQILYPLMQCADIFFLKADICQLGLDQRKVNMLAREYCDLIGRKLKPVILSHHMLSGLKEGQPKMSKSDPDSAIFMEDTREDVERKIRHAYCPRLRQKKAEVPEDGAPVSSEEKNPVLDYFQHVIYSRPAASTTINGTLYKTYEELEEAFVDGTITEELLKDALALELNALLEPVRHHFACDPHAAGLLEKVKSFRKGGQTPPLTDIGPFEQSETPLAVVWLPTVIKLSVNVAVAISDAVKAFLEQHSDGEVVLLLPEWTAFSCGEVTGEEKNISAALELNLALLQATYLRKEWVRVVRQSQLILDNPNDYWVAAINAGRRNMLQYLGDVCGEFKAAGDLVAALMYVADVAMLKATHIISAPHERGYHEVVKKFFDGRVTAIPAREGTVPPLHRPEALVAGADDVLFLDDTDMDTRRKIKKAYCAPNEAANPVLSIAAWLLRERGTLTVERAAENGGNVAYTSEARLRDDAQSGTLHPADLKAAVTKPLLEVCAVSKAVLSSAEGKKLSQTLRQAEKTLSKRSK

[10] = molecular target: T4, Tyrosyl-tRNA synthetase, putative (Trypanosoma cruzi (strain CL Brener)); assay: Trypanosoma cruzi tyrosyl tRNA synthetase (TcYRS) SOP; assay type: functional; conditions: 30 µM
[11] = molecular target: Chromo domain-containing protein 1 (Saccharomyces cerevisiae (strain ATCC 204508 / S288c) (Baker's yeast)) (UniProt P32657); assay: ScCHD-1 Enzyme Inhibition Assay; assay type: functional; conditions: 30 µM; also: in the data most compounds retested in dose-response had high values
Chain of Chromo domain-containing protein 1 (Saccharomyces cerevisiae (strain ATCC 204508 / S288c) (Baker's yeast)) (P32657 whole entry, the tested form may be a part): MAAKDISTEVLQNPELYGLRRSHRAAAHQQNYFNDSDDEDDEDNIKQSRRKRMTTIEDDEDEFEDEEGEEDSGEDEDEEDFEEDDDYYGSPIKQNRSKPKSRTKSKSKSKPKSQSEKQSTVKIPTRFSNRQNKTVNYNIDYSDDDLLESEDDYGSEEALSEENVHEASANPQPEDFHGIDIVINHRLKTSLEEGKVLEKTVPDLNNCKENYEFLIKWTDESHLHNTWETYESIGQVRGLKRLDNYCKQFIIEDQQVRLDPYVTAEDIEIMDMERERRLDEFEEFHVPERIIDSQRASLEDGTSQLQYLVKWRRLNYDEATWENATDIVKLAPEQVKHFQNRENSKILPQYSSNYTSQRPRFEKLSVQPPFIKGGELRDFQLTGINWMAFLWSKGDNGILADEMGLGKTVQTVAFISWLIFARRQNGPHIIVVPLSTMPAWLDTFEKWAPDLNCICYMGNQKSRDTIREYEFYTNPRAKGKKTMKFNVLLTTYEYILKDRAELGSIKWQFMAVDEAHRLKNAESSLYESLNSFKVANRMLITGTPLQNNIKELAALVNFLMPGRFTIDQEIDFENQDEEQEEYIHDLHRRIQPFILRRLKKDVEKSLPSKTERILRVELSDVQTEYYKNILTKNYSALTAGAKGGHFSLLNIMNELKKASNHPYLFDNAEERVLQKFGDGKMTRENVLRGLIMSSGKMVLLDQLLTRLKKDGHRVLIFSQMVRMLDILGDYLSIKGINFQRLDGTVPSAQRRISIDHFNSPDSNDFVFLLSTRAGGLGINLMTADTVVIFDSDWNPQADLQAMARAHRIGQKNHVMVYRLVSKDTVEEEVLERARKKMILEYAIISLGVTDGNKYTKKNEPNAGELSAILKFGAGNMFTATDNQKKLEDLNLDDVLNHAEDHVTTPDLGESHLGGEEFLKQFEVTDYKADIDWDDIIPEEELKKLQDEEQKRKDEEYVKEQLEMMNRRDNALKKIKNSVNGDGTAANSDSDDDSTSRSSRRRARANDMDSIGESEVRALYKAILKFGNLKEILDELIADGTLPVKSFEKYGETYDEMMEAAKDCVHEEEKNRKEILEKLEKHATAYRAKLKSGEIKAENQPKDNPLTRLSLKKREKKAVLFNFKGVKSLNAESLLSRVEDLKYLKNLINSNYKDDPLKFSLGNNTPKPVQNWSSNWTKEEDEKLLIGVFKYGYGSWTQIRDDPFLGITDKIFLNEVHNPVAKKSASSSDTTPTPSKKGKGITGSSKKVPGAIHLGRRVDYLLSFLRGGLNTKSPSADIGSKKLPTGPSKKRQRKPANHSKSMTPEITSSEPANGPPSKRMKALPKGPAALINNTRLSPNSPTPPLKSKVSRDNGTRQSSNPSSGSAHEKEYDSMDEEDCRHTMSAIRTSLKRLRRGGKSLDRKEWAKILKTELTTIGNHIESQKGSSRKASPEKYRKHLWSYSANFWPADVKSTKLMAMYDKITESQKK

Chain of Sialic acid-binding Ig-like lectin 9 (Homo sapiens) (Q9Y336 whole entry): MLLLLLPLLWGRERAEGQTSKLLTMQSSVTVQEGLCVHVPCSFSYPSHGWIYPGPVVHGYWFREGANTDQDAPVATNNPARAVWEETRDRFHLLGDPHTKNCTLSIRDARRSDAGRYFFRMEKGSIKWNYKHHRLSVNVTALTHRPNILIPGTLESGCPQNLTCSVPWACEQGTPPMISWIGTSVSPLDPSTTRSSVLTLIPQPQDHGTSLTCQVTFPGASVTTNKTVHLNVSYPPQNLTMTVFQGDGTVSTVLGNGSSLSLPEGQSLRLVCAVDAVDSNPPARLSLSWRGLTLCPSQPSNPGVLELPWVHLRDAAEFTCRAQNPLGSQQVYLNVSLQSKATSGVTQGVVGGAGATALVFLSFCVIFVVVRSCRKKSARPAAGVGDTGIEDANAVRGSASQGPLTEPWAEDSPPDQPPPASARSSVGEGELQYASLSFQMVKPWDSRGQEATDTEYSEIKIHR
Chain of Protein translocase subunit SecA (Escherichia coli (strain K12)) (P10408 whole entry): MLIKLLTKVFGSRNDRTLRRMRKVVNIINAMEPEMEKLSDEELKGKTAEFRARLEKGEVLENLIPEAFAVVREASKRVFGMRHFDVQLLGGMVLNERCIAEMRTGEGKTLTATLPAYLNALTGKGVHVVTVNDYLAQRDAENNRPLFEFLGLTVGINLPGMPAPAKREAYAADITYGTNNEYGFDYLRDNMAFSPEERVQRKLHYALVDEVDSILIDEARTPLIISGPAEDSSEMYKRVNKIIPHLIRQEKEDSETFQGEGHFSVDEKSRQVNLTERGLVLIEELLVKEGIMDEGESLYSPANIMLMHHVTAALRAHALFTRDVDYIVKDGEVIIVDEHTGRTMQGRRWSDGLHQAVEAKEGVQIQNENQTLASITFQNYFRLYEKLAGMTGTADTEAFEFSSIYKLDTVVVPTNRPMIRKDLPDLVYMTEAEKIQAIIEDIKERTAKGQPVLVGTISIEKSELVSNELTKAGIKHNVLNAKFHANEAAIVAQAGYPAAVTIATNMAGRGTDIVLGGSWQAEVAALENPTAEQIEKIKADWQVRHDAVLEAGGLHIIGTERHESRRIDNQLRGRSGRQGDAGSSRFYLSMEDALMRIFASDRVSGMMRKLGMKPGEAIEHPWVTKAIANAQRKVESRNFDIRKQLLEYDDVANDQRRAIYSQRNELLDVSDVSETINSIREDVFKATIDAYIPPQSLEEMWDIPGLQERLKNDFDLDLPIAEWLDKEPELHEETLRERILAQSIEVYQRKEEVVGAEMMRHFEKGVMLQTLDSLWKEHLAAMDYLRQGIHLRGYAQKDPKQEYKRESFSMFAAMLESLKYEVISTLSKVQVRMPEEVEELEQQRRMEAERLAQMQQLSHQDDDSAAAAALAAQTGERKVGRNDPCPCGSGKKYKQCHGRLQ

Structure (SMILES)	Percent Effect [1] [%]	Percent Effect [2] [%]	Percent Effect [3] [%]	Percent Effect [4] [%]	Percent Effect [5] [%]	Percent Effect [6] [%]	Percent Effect [7] [%]	Percent Effect [8] [%]	Percent Effect [9] [%]	Percent Effect [10] [%]	Percent Effect [11] [%]
COc1cccc(CCC2CCCN(C(=O)c3n[nH]c4c3CCC4)C2)c1 (configuration not stated)	-4.51	-18.9	3.21	4.19	-1.35	-8.1	5.69	46.1	11.1	2.44	-1.85
CC(=O)N1CCN([C@@H]2CC[C@@H](NC(=O)c3cncc(C)c3)[C@H]2O)CC1	-3.3	-4.05	8.93	-4.38	-3.75	-2.09	-3.28	18.6	-2.15	-11.7	15.5
Cc1nc(C2(NCC(=O)NCCc3cccs3)CCCC2)no1	-2.85	7.89	-3.1	0.327	-4.38	-9.47	15.1	6.74	2.13	15.6	-1.92
Cc1nc(C)n(C2CCCN(C(=O)c3csc(C(C)C)n3)C2)n1 (configuration not stated)	-5.33	29.7	-10.5	12.2	8.4	-10.4	8.83	14.5	8.37	28.4	-17.4
Cc1nc(CCNC(=O)N2CCC(Cc3cnn(C)c3)C2)cs1 (configuration not stated)	-5.52	2.63	9.75	4.12	-0.682	116	19.9	-10.1	2.13	5.2	-2.02
CN(C)C(=O)CN1C[C@@H]2CC[C@H](C1)N(Cc1cc(F)ccc1F)C2	-2.16	5.48	42.7	2.19	-9.13	-2.79	20.6	15.6	4.17	6.17	-5.68
COc1c(CNCC(c2cccc(F)c2)N(C)C)c(C(C)C)nn1C (configuration not stated)	-2.21	5.2	-2.29	-6.06	4.6	-3.16	4.61	5.62	0	9.41	-5.27
Cc1nc(CN2CCCC2c2nc(C(C)C)no2)cs1 (configuration not stated)	-3.44	18.1	-18.2	15.3	3.79	5.3	9.47	-11.9	5.26	12.8	-5.13
O=C(c1cccc(Cn2ccnc2)c1)N1CCCC(n2ccnc2)C1 (configuration not stated)	-0.331	16.2	-8.78	1.96	5.11	-2.4	7	29	5.94	25.6	-6.66
c1cc2c(cc1C1CCCN1Cc1nnnn1C1CC1)OCCO2 (configuration not stated)	-3.24	6.94	-13.5	29.5	6.32	-5.74	4.39	-5.04	5.26	15.4	-4.08
CN(C)S(=O)(=O)N1C[C@H](Oc2cccnc2)[C@H]2OCCC[C@H]21	-5.31	5.2	74	-1.91	-0.69	-4.52	3.65	10.9	0	-1.28	-8.75
O=C(Cc1cccs1)N1C[C@@H]2COC[C@]2(COc2cccnc2)C1	-2.91	8.11	-0.523	-5.15	7.62	-1.25	8.2	-12.3	7.92	11	-1.81
COc1ccc(C(CO)NC(=O)Nc2cccnc2)cc1 (configuration not stated)	-4.93	-2.7	-0.874	3.21	-3.86	-3.81	10.9	10.2	-0.529	-4.88	-2.24
COc1ccc(CN2CCC3(CC(=O)N(c4cncnc4)C3)C2)cc1 (configuration not stated)	-1.48	16.2	5.08	-9.74	-3.81	-7.33	12.9	5.2	1.08	7.69	-3.32
O=c1nc(SCc2cccnc2)c2c(n1CCO)CCC2	-1.99	13.7	-3.57	7.9	0.588	5	15.8	16.7	6.45	15	-7.2
Cc1nccn1C1CCCN(C(=O)c2ccc3c(c2)nnn3C)C1 (configuration not stated)	-3.52	10.5	-2.69	0.191	-4.95	5.75	9.9	3.52	4.43	6.17	-4.12
Cc1cnn(CCC(=O)N2CCCN(c3cccnn3)CC2)c1	1.07	3.8	1.28	0.558	1.74	-0.645	13.2	12.8	2.08	5.06	-16.1
Cc1cc(NC(=O)c2nc(N3CCCC3)ncc2Cl)nc(C(C)C)n1	-0.667	5.41	-5.04	-2.54	-8.79	3.33	17.2	2.69	9.9	8.54	0.666
COc1ccc(CCN2CCCC2Cn2nc(C)nc2C)cc1 (configuration not stated)	-3.93	10.1	-5.37	-5.48	-0.85	6.46	6.31	26.4	6.4	8.86	-5.44
CNC(=O)c1ccc(CN2CCC(N(C)Cc3noc(C)n3)C2)cc1 (configuration not stated)	-2.92	18.2	-3.53	-3.54	-2.25	4.42	15.9	22.1	-1.91	14.1	-19.2
CCNC(c1cccnc1)c1cc(C)cc(C)c1 (configuration not stated)	-3.46	-3.8	4.33	-1.27	2.15	-4.52	5.83	-28.2	0	5.06	2.53
CCCNC(=O)c1cnc(N(C)C)nc1COC	-3.99	9.33	7.82	8.88	2.75	-2.99	8.69	13.2	1.06	10.3	-3.99
